15 molecules from PubChem BioAssay (NCI) can be followed below.

This is part of a sample that, as a whole, favours compounds with a hit. Of some 83,000 tested, about 20% had one in any assay.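 Plates (96-well) were seeded with cells, treated with compound at one concentration, and incubated for 48 hours before percent growth was determined.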 A number with no mark means an inactive call. The source made the active and inactive calls. The calls were made as follows: active = growth percent below 10; inactive = the rest.

The assay deals with HL-60(TB) leukemia. Description: NCI-60 one-dose screen, 48 h (100 = growth as untreated, 0 = no growth, -100 = all killed). The following applies: 10 µM unless noted.
Consider `Cc1ccc(-n2nnnc2N)c(C)c1`, for which the growth is 117%.
In the case of `CCOc1cccc(/C=N/NC(=O)Cc2ccc(Nc3ccnc(C(F)(F)F)c3)cc2)c1O`, the growth was 73.1%.
`COc1cc(C(C)n2cc(-c3ccccc3)nn2)ccc1OC1CCCC1` (stereo not given): the growth is 53.1%.
To `COc1cc2c(cc1OC)C(=O)/C(=C/c1cc(C)c(O)c(C)c1)S2` belongs -3.56% (active).
`FC(F)(F)c1cc(N2CCCCC2)nc(NCCCNc2ccnc3cc(Cl)ccc23)n1`: the growth was 42.1%.
Consider `CCOC(=O)c1sc2ccc(NCc3nc[nH]c3C)cc2c1NC(=O)c1cc(OC)c(OC)c(OC)c1`, for which the growth is 5.99% (active).
For `Fc1ccc2[nH]cc(-c3nc(-c4ccsc4)cs3)c2c1`, the growth is 99.3%.
In the case of `CCCCCCCCCCCCCC[n+]1ccccc1`, the growth was -70.3% (active).
As for `CCCCCCCCCCCCCCCCCCn1cc(COc2ccc(C=O)cc2)nn1`, the figure is 86.7%; as for `COc1ccc(Cl)cc1Nc1nc(C(F)(F)F)ccc1C(=O)N/N=C/c1ccc(Cl)cc1`, 9.34% (active).
To `COc1ccc(-c2cc(Cc3cccs3)c(=O)n(Cn3ccc4ccccc43)n2)cc1` belongs 98.4%; to `Cn1cc(C(=O)NCCC(=N)N)cc1NC(=O)CN=C(N)N`, 102%; to `Cc1cc(Nc2nc(N3CCN(C)CC3)nc3ccccc23)n[nH]1`, 96.6%.
In the case of `COc1cccc(CCC(=O)c2cc3c(N)c(C(=O)Nc4cccc(Cl)c4C)sc3nc2C)c1`, the growth was 0.884% (active).
For `C=C1CCC2C(C)(COC(=O)CC)C(OC(=O)CC)CCC2(C)C1C/C=C1/C(=O)OCC1OC(=O)CC` (stereo not given), the growth was -43.8% (active).
